Experimental data published in PubChem BioAssay (NCATS).
Results filed as inconclusive are left out. A call without a number means that no potency is given here. The source made the active and inactive calls. Unless noted, calls follow the shape of the dose curve; as a rule, active = well fitted curve in the direction sought with a large enough effect; inconclusive = small, poorly fitted or top-dose-only effect, or another doubt; inactive = no such curve, though single readings can be large; an effect the other way counts as inactive or inconclusive.

Legend:
[1] = qHTS assay for measurement of the activity of small molecule inhibitors on Zika virus induced Caspase-3 activity in human iPSC derived neural progenitor cells (hNPCs) (AID 1224857); also: nearly all actives have a fitted effect of over 65% in size
In short: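 Human iPSC-derived neural progenitor cells pretreated 1 hr with compounds, then infected with Zika virus (2 FFU/cell) for 6 hours at 37 C. Caspase-3/7 measured by Caspase-Glo luminescence; % inhibition calculated from induction scaled to uninfected (0%) and infected (100%) wells.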

[2] = qHTS assay for measurement of the activity of small molecule inhibitors on Zika virus induced Caspase-3 activity in human astrocytoma cells (AID 1224859)
In short: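 SNB-19 astrocytoma cells, 250/well, pretreated 1 h with compounds, then Zika virus at 2 FFU/cell for 6 h at 37 C; Caspase-Glo 3/7 luminescence after 30 min; percent inhibition normalised to uninfected and infected controls.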

[3] = qHTS assay to identify small molecule inhibitors of chordoma cells - UCH-2 (AID 1259356)
[4] = qHTS assay to identify small molecule inhibitors of chordoma cells - UCH-1 (AID 1259355); also: nearly all actives have a fitted effect of over 55% in size
In short: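 Seed 800 cells per well; incubate overnight at 37 C, 5% CO2. Add test compounds (15 concentrations), then the auranofin–topoisomerase-agent combination. Incubate 48hr, add CellTiter-Glo, wait 30min, read luminescence.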

[5] = NS1 protein of Zika virus - qHTS assay to identify small molecule inhibitors in human HEK 293 cells (AID 1347053); also: nearly all actives have a fitted effect of over 55% in size
In short: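 HEK 293 cells pretreated with compound for 1 h, then infected with ZIKV MR766 (MOI 0.5) for 24 h at 37 C. NS1 detected by TR-FRET with two anti-NS1 antibodies; normalized to uninfected (0%) and infected (100%) wells.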

[6] = P-glycoprotein substrates identified in KB-8-5-11 adenocarcinoma cell line, qHTS therapeutic library screen (AID 1346987); also: nearly all actives have a fitted effect of over 65% in size; also: potency is read from the fitted curve at half-maximal effect
In short: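 KB-8-5-11, a colchicine-selected P-gp-overexpressing KB-3-1 subline, was grown without colchicine for the assay. Cells were seeded at 500 cells/well, dosed in concentration-response and incubated 72 h at 37 degree C, 5% CO2. Viability was read by CellTiter-Glo luminescence.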

[7] = Natriuretic polypeptide receptor (hNpr1) antagonism - Pilot counterscreen GloSensor control cell line (AID 1347045; calls by dose curve)
In short: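 HEK293 cGMP GloSensor cells preloaded 2 h with 2% GloSensor reagent, then compound 30 min before baseline luminescence read. Stimulated with 50 uM sodium nitroprusside, 20 min at room temperature, then read again; counterscreen for Npr1 antagonism.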

[8] = qHTS profiling for inhibitors of Plasmodium falciparum (DD2) proliferation (AID 743323; call rule not given here); conditions: lower = more inhibition; at 28.7 µM (top of the series) unless noted
In short: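 P. falciparum Dd2-infected erythrocytes (0.3% parasitemia, 2.5% hematocrit) exposed 72 h at 37 C, 5% CO2. Lysis with SYBR Green, overnight at room temperature, fluorescence 485/535 nm; normalized to 0.29 uM artemisinin and DMSO.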

[9] = qHTS profiling for inhibitors of Plasmodium falciparum (HB3) proliferation (AID 743324); conditions: Plasmodium falciparum HB3 blood-stage proliferation; at 28.7 µM (top of the series) unless noted
In short: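 P. falciparum HB3 grown in erythrocytes (0.3% parasitemia, 2.5% hematocrit final) with compound for 72 h at 37 C, 5% CO2. Parasite DNA detected by SYBR Green after saponin/triton lysis overnight; normalized to 0.29 uM artemisinin and DMSO.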

[10] = qHTS profiling of the MIPE4 collection as inhibitors of Plasmodium falciparum (3D7) proliferation (AID 743344; call rule not given here); conditions: P. falciparum 3D7 in erythrocytes, SYBR Green DNA fluorescence, 72 h; at 28.5 µM (top of the series) unless noted
In short: (§1)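 Erythrocytes infected with P. falciparum (0.3% parasitemia, 2.5% hematocrit) incubated with compounds 72 h at 37 C, 5% CO2. Lysis with saponin/Triton buffer containing SYBR Green I, overnight at room temperature in the dark; DNA fluorescence (485/535 nm) normalised to 0.29 uM artemisinin and DMSO.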

[11] = qHTS profiling of the MIPE4 collection as inhibitors of Plasmodium falciparum (DD2) proliferation (AID 743345; call rule not given here); conditions: P. falciparum Dd2 in erythrocytes, SYBR Green DNA, 72 h; at 28.5 µM (top of the series) unless noted
In short: as §1

[12] = qHTS profiling of the MIPE4 collection as inhibitors of Plasmodium falciparum (DD2) proliferation (Rep 2) (AID 743346; call rule not given here); conditions: P. falciparum Dd2 in erythrocytes, SYBR Green DNA, 72 h; at 28.5 µM (top of the series) unless noted
In short: as §1

[13] = qHTS profiling of the MIPE4 collection as inhibitors of Plasmodium falciparum (HB3) proliferation (AID 743347; call rule not given here); conditions: P. falciparum HB3 in erythrocytes, SYBR Green DNA, 72 h; at 28.5 µM (top of the series) unless noted
In short: as §1

In the case of `Oc1ccc(Cl)cc1Sc1cc(Cl)ccc1O`, the outcome [1] is reported as “inactive”, the outcome [2] is reported as “inactive” and the Potency [3] is reported as “inactive”.
For `O=C1[C@H]2CCCC[C@H]2C(=O)N1CCCCN1CCN(c2nsc3ccccc23)CC1`, the outcome [1] was “inactive”, the outcome [2] was “inactive” and the Potency [3] was “inactive”.
For `O=c1[nH]c(=O)n([C@H]2C[C@H](O)[C@@H](CO)O2)cc1C(F)(F)F`, the outcome [1] was “inactive”, the outcome [2] was “inactive” and the Potency [4] was “inactive”. For the same compound, the Potency [5] was “inactive”.
In the case of `O=C(O)CCCCC(=O)O`, the outcome [1] is reported as “inactive”, the outcome [2] is reported as “inactive” and the Potency [4] is reported as “inactive”. The Potency [6] was “inactive” and the Potency [5] was “inactive”.
In the case of `CN1CCC(=C2c3ccccc3Sc3ccccc32)CC1`, the outcome [1] is reported as “inactive”, the outcome [2] is reported as “inactive” and the Potency [4] is reported as “inactive”. For the same compound, the Potency [6] was 9.2 µM (active).
For `CNCCC(Oc1ccccc1C)c1ccccc1` (centres undefined), the outcome [1] was “inactive”, the outcome [2] was “inactive” and the Potency [4] was “inactive”. The outcome [7] was “inactive” and the Potency [5] was “inactive”.
Compound `CN1CCN(CCCN2c3ccccc3Sc3ccc(S(=O)(=O)N(C)C)cc32)CC1` has an activity, percent of control [8] of 2.48% [at 9.63 µM], a remaining proliferation (% of control), lower = more inhibition [9] of 1.27% [at 9.63 µM] and a parasite growth, % of DMSO control [10] of 63.5% [at 9.64 µM]. The parasite growth remaining, % of DMSO control (lower = more inhibition) [11] was 44% [at 9.64 µM], the parasite growth, % of control (lower = inhibition) [12] was 48.8% [at 9.64 µM] and the growth, % of control [13] was 68.8% [at 9.64 µM]. The outcome [1] was “inactive”, the outcome [2] was “inactive” and the Potency [4] was “inactive”. For the same compound, the Potency [3] was “inactive”.
